Measurements: PubChem BioAssay (Tox21)
“And” between values parts separate entries of the source, which are not always exact repeats. Equal values may be shown once. More than one record can exist for a structure, and the calls need not agree. The source made the active and inactive calls. Unless noted, calls come from the whole dose curve; as a rule, active = well fitted curve in the direction sought with a large enough effect in the repeat runs; inconclusive = weak or mixed curves; inactive = no such curve, though single readings can be large; an effect the other way counts as inactive or inconclusive.

Assays:
[1] = qHTS assay to identify small molecule antagonists of the thyroid receptor (TR) signaling pathway - cell viability counter screen (AID 743064); note: nearly all actives have a fitted effect of over 50% in size; note: potency is the fitted concentration of half-maximal effect
Outline: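 GH3.TRE-Luc cells, 4 h pre-plating; cpd + T3 1 nM final; 37 °C 23.5 h; CellTiter-Fluor 30 min; fluorescence read.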

[2] = target: Estrogen receptor (Homo sapiens) (UniProt P03372); assay: qHTS assay to identify small molecule antagonists of the estrogen receptor alpha (ER-alpha) signaling pathway (AID 743069; active = well fitted curve in the direction sought with a large enough effect in the signal ratio in the repeat runs, not every such curve was filed as active; inconclusive = weak or mixed curves, or effect the other way; inactive = no such curve, though single readings can be large or run the other way; the % refers to the signal ratio)
Outline: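 Beta-lactamase FRET fluorescence is read after 2 hr at room temperature with LiveBLAzer B/G substrate. Before that, ER-alpha-bla HEK293 cells sit 4 hr after plating, then receive compound plus 17beta-estradiol and incubate 18 hr at 37C.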

[3] = qHTS assay to identify small molecule antagonists of the estrogen receptor alpha (ER-alpha) signaling pathway - cell viability counter screen (AID 743074; calls by dose curve;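 note: HEK293 cells carrying ER-alpha-UAS-bla reporter stimulated with 17beta-estradiol; nearly all actives have a fitted effect of over 45% in size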)
[4] = target: Estrogen receptor (Homo sapiens) (UniProt P03372); assay: qHTS assay to identify small molecule agonists of the estrogen receptor alpha (ER-alpha) signaling pathway (AID 743075; calls by dose curve;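 note: HEK293 GripTite cells with ER-alpha and UAS-driven beta-lactamase reporter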; note: potency is the fitted concentration of half-maximal effect)
[5] = target: Estrogen receptor (Homo sapiens) (UniProt P03372); assay: qHTS assay to identify small molecule agonists of the estrogen receptor alpha (ER-alpha) signaling pathway using the BG1 cell line (AID 743079); settings: BG1Luc4E2 cells, ERE-luciferase agonist, 22 h; note: nearly all actives have a fitted effect of over 20% in size
[6] = qHTS assay to identify small molecule antagonists of the estrogen receptor alpha (ER-alpha) signaling pathway using the BG1 cell line (AID 743080; calls by dose curve;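 note: BG1 cells stimulated with 17beta-estradiol alongside compound; nearly all actives have a fitted effect of over 25% in size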; note: potency is the fitted concentration of half-maximal effect)
Outline: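 Endogenous full-length ER-alpha in BG1-Luc-4E2 cells drives a stably integrated 4×ERE luciferase gene; compounds were tested against 17beta-estradiol over 21.5 h, with luminescence and multiplexed viability fluorescence recorded.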

[7] = qHTS assay to identify small molecule antagonists of the estrogen receptor alpha (ER-alpha) signaling pathway using the BG1 cell line - cell viability counter screen (AID 743081);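 note: compound given together with 17beta-estradiol as the ER stimulus; nearly all actives have a fitted effect of over 45% in size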
[8] = target: Aromatase (Homo sapiens) (UniProt P11511); assay: qHTS assay to identify aromatase inhibitors (AID 743083); note: nearly all actives have a fitted effect of over 55% in size; note: potency is the fitted concentration of half-maximal effect
[9] = qHTS assay to identify aromatase inhibitors - cell viability counter screen (AID 743084);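 note: cells stimulated with testosterone during compound exposure; nearly all actives have a fitted effect of over 55% in size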; note: potency is the fitted concentration of half-maximal effect
[10] = target: Aryl hydrocarbon receptor (Homo sapiens) (UniProt P35869); assay: qHTS assay to identify small molecule that activate the aryl hydrocarbon receptor (AhR) signaling pathway (AID 743085); note: nearly all actives have a fitted effect of over 15% in size; note: potency is the fitted concentration of half-maximal effect;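 for activation: HG2L7.5c1 human HepG2 liver cells with stably integrated DRE-driven firefly reporter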
Outline: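 Luminescence read-out: ONE-Glo reagent, 30 min at room temperature, in HG2L7.5c1 HepG2 reporter cells treated 24 h at 37C. Viability was measured beforehand by CellTiter-Fluor fluorescence after 30 min at 37C.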

[11] = qHTS assay to identify small molecule that activate the aryl hydrocarbon receptor (AhR) signaling pathway - cell viability counter screen (AID 743086);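 note: HepG2 liver cells carrying the AhR DRE luciferase reporter; nearly all actives have a fitted effect of over 45% in size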
Outline: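 HepG2-AhR-luc (HG2L7.5c1) cells, 4000/well, treated 24 h at 37 C with compound; viability measured as CellTiter-Fluor fluorescence after 30 min in the same wells as the luciferase read.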

[12] = qHTS assay for small molecule activators of the heat shock response signaling pathway - cell viability counter screen (AID 743209); note: nearly all actives have a fitted effect of over 50% in size
Outline: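 Same-well multiplex: after 2.5 h room-temperature incubation with LiveBLAzer B/G substrate and fluorescence reading, CellTiter-Glo reagent was added to HSE-bla HeLa cells that had received compound for 5 h at 37 C; luminescence read after 30 min.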

[13] = test system: thyroid hormone receptor (rat, GH3 cells); assay: qHTS assay to identify small molecule agonists of the thyroid receptor (TR) signaling pathway (AID 743066; calls by dose curve)
[14] = target: Peroxisome proliferator-activated receptor gamma (Homo sapiens) (UniProt P37231); assay: qHTS assay to identify small molecule agonists of the peroxisome proliferator-activated receptor gamma (PPARg) signaling pathway (AID 743094; active = well fitted activation curve with a large enough effect in the signal ratio in the repeat runs, not every such curve was filed as active; inconclusive = weak or mixed curves, or effect the other way; inactive = no such curve, though single readings can be large or run the other way; the % refers to the signal ratio)
Outline: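 Cell-based bla reporter, HEK293H background, PPARg-driven UAS. Pre-incubation 5 h, 37C, 5% CO2. Compound 17 h, 37C. Substrate 1 h RT; fluorescence.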

[15] = qHTS assay for small molecule agonists of the antioxidant response element (ARE) signaling pathway - cell viability counter screen (AID 743203; calls by dose curve; note: nearly all actives have a fitted effect of over 55% in size)
Outline: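 Measured in the same wells as the beta-lactamase ARE reporter, this read-out is CellTiter-Glo luminescence from HepG2 ARE-bla cells given compounds for 16 hrs.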

[16] = qHTS assay to identify small molecule antagonists of the thyroid receptor (TR) signaling pathway (AID 743065); note: nearly all actives have a fitted effect of over 55% in size
Outline: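 GH3.TRE-Luc rat pituitary cells (two TREs driving luciferase) were dosed with compound, then stimulated with 1 nM T3 (final) for 23.5 h at 37 C. ONE-Glo luminescence was the read-out, with CellTiter-Fluor fluorescence as the cytotoxicity counter-screen.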

[17] = target: Peroxisome proliferator-activated receptor gamma (Homo sapiens) (UniProt P37231); assay: qHTS assay to identify small molecule antagonists of the peroxisome proliferator-activated receptor gamma (PPARg) signaling pathway (AID 743191; calls by dose curve; note: nearly all actives have a fitted effect of over 30% in size)
Outline: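 GeneBLAzer PPARg UAS-bla HEK293H cells, 5 h post-plating, exposed to compounds 17 h at 37C. LiveBLAzer B/G FRET substrate added for 1 h at room temperature; beta-lactamase reporter read by fluorescence intensity.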

[18] = qHTS assay to identify small molecule antagonists of the peroxisome proliferator-activated receptor gamma (PPARg) signaling pathway - cell viability counter screen (AID 743194); settings: Potency: co-treated with 50 nM rosiglitazone; note: nearly all actives have a fitted effect of over 55% in size
Outline: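 Cytotoxicity counter screen in PPARg-bla HEK293H cells, same wells as reporter assay. Compounds plus 50 nM rosiglitazone (final) for 17 h at 37 C, then viability read by CellTiter-Glo luminescence.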

[19] = qHTS assay for small molecule agonists of the antioxidant response element (ARE) signaling pathway (AID 743202; active = well fitted activation curve with a large enough effect in the signal ratio in the repeat runs, not every such curve was filed as active; inconclusive = weak or mixed curves, or effect the other way; inactive = no such curve, though single readings can be large or run the other way; the % refers to the signal ratio)
Outline: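 HepG2 ARE-bla reporter line, 2,000 cells/well; 5 h preincubation 37 C/5% CO2; compound (DMSO) 16 h 37 C; B/G FRET substrate 2 h RT; fluorescence intensity.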

[20] = qHTS assay for small molecule activators of the heat shock response signaling pathway (AID 743210; active = well fitted activation curve with a large enough effect in the signal ratio in the repeat runs, with a control signal flat, not every such curve was filed as active; inconclusive = weak or mixed curves; the % refers to the signal ratio;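 note: HeLa cells with beta-lactamase reporter driven by heat shock elements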)
Outline: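 Beta-lactamase reporter read-out: FRET substrate fluorescence after 2.5 h at RT, following 5 h compound treatment at 37 C of HeLa cells carrying HSE-driven bla reporter; quantitative HTS format.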
% is set by controls: 0 for no effect and ±100 for the full control effect.

Sequence of Peroxisome proliferator-activated receptor gamma (Homo sapiens) (P37231 whole entry, looked up): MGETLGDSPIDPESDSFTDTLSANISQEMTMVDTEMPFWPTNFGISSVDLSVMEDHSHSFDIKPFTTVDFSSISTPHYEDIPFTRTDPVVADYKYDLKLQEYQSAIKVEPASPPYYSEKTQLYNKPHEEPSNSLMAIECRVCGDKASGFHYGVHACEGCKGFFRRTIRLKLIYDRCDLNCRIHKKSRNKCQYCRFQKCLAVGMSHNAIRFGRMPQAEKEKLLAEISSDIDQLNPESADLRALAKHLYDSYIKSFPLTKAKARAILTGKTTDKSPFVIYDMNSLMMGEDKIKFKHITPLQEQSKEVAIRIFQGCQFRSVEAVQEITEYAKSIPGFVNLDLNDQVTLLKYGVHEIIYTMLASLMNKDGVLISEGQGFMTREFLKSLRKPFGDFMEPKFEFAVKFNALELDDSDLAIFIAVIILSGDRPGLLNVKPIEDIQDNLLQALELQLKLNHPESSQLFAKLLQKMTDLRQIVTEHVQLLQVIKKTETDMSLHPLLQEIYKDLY
Sequence of Estrogen receptor (Homo sapiens) (P03372 whole entry, looked up): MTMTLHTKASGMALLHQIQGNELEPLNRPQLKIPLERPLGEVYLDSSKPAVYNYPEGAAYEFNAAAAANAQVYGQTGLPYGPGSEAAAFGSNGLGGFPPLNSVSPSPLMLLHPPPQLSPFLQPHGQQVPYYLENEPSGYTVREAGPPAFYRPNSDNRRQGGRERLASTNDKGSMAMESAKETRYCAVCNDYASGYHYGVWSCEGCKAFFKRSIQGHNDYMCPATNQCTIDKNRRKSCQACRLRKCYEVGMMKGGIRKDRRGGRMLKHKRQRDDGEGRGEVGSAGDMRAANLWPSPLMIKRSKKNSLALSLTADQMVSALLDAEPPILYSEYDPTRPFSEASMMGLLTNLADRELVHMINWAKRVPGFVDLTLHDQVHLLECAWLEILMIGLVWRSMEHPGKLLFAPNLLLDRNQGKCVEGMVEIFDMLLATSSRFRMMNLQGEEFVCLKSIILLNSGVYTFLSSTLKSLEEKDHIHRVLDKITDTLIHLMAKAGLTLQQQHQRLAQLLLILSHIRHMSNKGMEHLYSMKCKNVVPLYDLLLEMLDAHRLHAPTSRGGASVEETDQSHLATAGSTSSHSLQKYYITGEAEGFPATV
Sequence of Aromatase (Homo sapiens) (P11511 whole entry, looked up): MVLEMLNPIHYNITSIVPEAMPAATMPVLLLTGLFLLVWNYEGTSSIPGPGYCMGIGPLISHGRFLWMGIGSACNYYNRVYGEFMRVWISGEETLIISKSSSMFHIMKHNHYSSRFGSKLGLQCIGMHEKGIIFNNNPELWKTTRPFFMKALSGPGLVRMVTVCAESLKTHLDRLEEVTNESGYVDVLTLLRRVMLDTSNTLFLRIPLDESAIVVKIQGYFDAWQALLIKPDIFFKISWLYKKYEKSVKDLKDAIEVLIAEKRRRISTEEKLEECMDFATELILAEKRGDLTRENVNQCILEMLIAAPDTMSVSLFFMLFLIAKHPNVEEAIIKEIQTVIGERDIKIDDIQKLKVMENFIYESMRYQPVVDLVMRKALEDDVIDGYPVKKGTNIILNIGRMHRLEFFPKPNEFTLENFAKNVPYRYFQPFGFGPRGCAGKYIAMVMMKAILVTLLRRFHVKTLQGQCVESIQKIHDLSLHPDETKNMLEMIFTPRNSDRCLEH
Sequence of Aryl hydrocarbon receptor (Homo sapiens) (P35869 whole entry, looked up): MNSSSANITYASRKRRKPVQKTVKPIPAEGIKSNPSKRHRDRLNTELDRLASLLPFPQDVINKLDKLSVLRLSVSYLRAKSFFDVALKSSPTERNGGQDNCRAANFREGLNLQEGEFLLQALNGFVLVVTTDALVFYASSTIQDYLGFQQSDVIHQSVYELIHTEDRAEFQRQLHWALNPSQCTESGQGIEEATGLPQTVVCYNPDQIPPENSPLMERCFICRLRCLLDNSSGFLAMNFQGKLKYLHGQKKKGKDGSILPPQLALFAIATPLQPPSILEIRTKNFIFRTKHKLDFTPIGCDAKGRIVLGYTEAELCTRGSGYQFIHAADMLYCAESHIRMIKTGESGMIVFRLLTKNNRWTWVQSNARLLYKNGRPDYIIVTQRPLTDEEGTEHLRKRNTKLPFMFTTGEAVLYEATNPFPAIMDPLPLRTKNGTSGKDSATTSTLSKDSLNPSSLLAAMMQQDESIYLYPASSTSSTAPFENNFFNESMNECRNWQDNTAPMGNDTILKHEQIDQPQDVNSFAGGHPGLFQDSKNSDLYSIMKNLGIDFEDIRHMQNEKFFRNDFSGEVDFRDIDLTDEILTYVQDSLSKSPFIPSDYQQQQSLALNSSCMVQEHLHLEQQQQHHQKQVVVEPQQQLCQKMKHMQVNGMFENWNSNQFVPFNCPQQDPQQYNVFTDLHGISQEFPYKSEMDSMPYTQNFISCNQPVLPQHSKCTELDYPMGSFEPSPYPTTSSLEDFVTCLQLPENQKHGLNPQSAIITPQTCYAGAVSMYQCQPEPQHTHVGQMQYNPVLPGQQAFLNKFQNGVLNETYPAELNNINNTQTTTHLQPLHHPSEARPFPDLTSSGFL

C[C@H]1CCC[C@H](O)CCCCCc2cc(O)cc(O)c2C(=O)O1
inactive and 54.9 µM (active): Potency [1]
inactive: Potency [2] | outcome [3] | Potency [7] | Potency [10] | outcome [11] | Potency [12]
active: Potency [4] 848 nM [inconclusive] and 175 nM [inconclusive] | activation ([5]; at 70.3 µM (top of the series)) -0.266% | activation ([5]; at 95 µM (top of the series)) -52.7% | Potency [6] 23.7 µM | Potency [8] 61.6 µM | Potency [9] 43.6 µM

CCCSP(=O)(OCC)Oc1ccc(Br)cc1Cl (stereo not given)
inactive: Potency [1] | Potency [13] | outcome [3] | Potency [7] | Potency [9] | outcome [11] | outcome [14] | Potency [15] | Potency [12]

ClC(Cl)(Cl)C(Cl)(Cl)Cl
inactive: Potency [16] | Potency [13] | Potency [2] | outcome [3] | Potency [4] | activation ([5]; at 95 µM (top of the series)) -4.65% | Potency [6] | Potency [7] | Potency [8] | Potency [9] | Potency [10] | outcome [11] | outcome [14] | Potency [17] | Potency [18] | Potency [19] | Potency [15] | Potency [12] | outcome [20]

N#CCNCC#N
inactive: Potency [1] | Potency [2] | outcome [3] | Potency [4] | activation ([5]; at 70.3 µM (top of the series)) -9.97% | Potency [6] | Potency [8] | Potency [9] | Potency [10] | outcome [11] | outcome [14] | Potency [17] | Potency [18] | Potency [19] | Potency [15] | Potency [12] | outcome [20]

Cc1cc(C)c(C(=O)P(=O)(C(=O)c2c(C)cc(C)cc2C)c2ccccc2)c(C)c1
inactive: Potency [1] | Potency [13] | activation ([5]; at 70.3 µM (top of the series)) 37.1% | Potency [6] | Potency [7] | Potency [8] | Potency [9] | Potency [10] | outcome [11] | outcome [14] | Potency [17] | Potency [15] | Potency [12] | outcome [20]

CC(C1CC1)C(O)(Cn1cncn1)c1ccc(Cl)cc1 (stereo not given)
active: Potency [8] 24.2 µM
inactive: Potency [1] | Potency [13] | outcome [3] | Potency [7] | Potency [9] | Potency [10] | outcome [11] | outcome [14] | Potency [18] | Potency [15] | Potency [12] | outcome [20]

O=[N+]([O-])c1cccc(O)c1
inactive: Potency [1] | Potency [13] | outcome [3] | Potency [7] | Potency [8] | Potency [9] | Potency [10] | outcome [11] | outcome [14] | Potency [17] | Potency [18] | Potency [15] | Potency [12] | outcome [20]

Cc1cc(C)nc(Nc2ccccc2)n1
active: Potency [10] 48.6 µM
inactive: Potency [16] | Potency [13] | Potency [2] | outcome [3] | Potency [4] | Potency [7] | Potency [8] | Potency [9] | outcome [11] | outcome [14] | Potency [17] | Potency [19] | Potency [15] | Potency [12]

N#Cc1c(Cl)cccc1Cl
inactive: Potency [16] | Potency [13] | Potency [2] | outcome [3] | Potency [4] | activation ([5]; at 70.3 µM (top of the series)) -1.9% | Potency [6] | Potency [7] | Potency [8] | Potency [9] | Potency [10] | outcome [11] | outcome [14] | Potency [17] | Potency [18] | Potency [15] | Potency [12] | outcome [20]

CC(C)CC#N
inactive: Potency [1] | Potency [2] | outcome [3] | Potency [4] | activation ([5]; at 95 µM (top of the series)) 6.55% | Potency [7] | Potency [8] | Potency [9] | Potency [10] | outcome [11] | outcome [14] | Potency [17] | Potency [18] | Potency [15] | outcome [20]

O=NN1CCCCC1
inactive: Potency [1] | Potency [13] | outcome [3] | Potency [7] | Potency [8] | Potency [9] | Potency [10] | outcome [11] | outcome [14] | Potency [17] | Potency [18] | Potency [19] | Potency [15] | Potency [12]

CN1C(=S)CN=C(c2ccccc2)c2cc(Cl)ccc21
active: Potency [6] 13.3 µM
inactive: Potency [1] | Potency [13] | outcome [3] | Potency [4] | Potency [7] | Potency [8] | Potency [9] | Potency [10] | outcome [11] | Potency [17] | Potency [18] | Potency [19] | Potency [15] | Potency [12] | outcome [20]

COP(N)(=S)Oc1ccccc1C(=O)OC(C)C (stereo not given)
inactive: Potency [16] | Potency [13] | Potency [2] | outcome [3] | Potency [4] | Potency [6] | Potency [7] | Potency [8] | Potency [9] | outcome [11] | outcome [14] | Potency [17] | Potency [18] | Potency [15] | Potency [12] | outcome [20]

CCc1cc2c(s1)-n1c(C)nnc1CN=C2c1ccccc1Cl
active: Potency [6] 11.9 µM
inactive: Potency [1] | Potency [13] | outcome [3] | Potency [4] | Potency [8] | Potency [9] | Potency [10] | outcome [11] | outcome [14] | Potency [19] | Potency [15] | Potency [12] | outcome [20]

N#CC(Cl)(Cl)Cl
inactive: Potency [16] | Potency [13] | Potency [2] | outcome [3] | Potency [4] | activation ([5]; at 70.3 µM (top of the series)) -6.23% | Potency [6] | Potency [7] | Potency [8] | Potency [9] | Potency [10] | outcome [11] | outcome [14] | Potency [17] | Potency [18] | Potency [15] | outcome [20]

CN/C(=N\[N+](=O)[O-])NCC1CCOC1 (stereo not given)
inactive: Potency [1] | Potency [13] | outcome [3] | Potency [7] | Potency [8] | Potency [9] | Potency [10] | outcome [11] | Potency [18] | Potency [15] | Potency [12]

ClCC(Cl)(Cl)Cl
inactive: Potency [1] | Potency [2] | outcome [3] | Potency [4] | activation ([5]; at 95 µM (top of the series)) 9.47% | Potency [6] | Potency [7] | Potency [8] | Potency [9] | Potency [10] | outcome [11] | outcome [14] | Potency [17] | Potency [18] | Potency [19] | Potency [15] | outcome [20]

CC(C)COP(=O)(OCC(C)C)OCC(C)C
inactive: Potency [1] | Potency [13] | outcome [3] | Potency [7] | Potency [9] | Potency [10] | outcome [11] | outcome [14] | Potency [17] | Potency [19] | Potency [15] | Potency [12] | outcome [20]
